# PubChem BioAssay (Tox21)
# Several values for one entry are separate records, joined by “and”; a condition that tells them apart may be missing. Equal entries are not always repeated. Inconclusive results are not listed. Entries that show only a call come without a potency. Activity calls are given as the source filed them. The call rests on the fitted dose curve; in most records, active means well fitted activation curve with a large enough effect in the repeat runs; inconclusive means weak or mixed curves; inactive means no such curve, though single readings can be large or run the other way.
# Test: qHTS assay for small molecules that induce genotoxicity in human embryonic kidney cells expressing luciferase-tagged ATAD5 (AID 651632); further: nearly all actives have a fitted effect of over 15% in size
# Conditions: HEK293T ATAD5-luciferase induction, 16 h; series mostly up to 83.3 µM
# Outline: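 HEK293T cells carrying a luciferase reporter tagged to ATAD5 were exposed to compound or DMSO vehicle for 16 hr at 37C, 5% CO2. Amplite was added, and after 30 min at room temperature luciferase activity was read as a marker of ATAD5 induction.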
# Potency means the concentration at half of the fitted maximal effect.
row,Compound,Potency
1,CCC1(CCC(C)C)C(=O)NC(=O)NC1=O,inactive
2,C=CCN1C[C@H](C)N([C@H](c2ccc(C(=O)N(CC)CC)cc2)c2cccc(OC)c2)C[C@H]1C,inactive
3,O=C(NC(=O)c1cc(F)c(F)cc1Cl)Nc1cc(F)ccc1N1CCC(C(=O)O)CC1,inactive
4,CC(=O)OC(c1ccccc1)C(Cl)(Cl)Cl (stereo not given),inactive
5,CN1CC[C@]23c4c5ccc(O)c4O[C@H]2[C@@H](O)C=C[C@H]3[C@H]1C5,inactive
6,Nc1c(Br)cc(Br)c2c1C(=O)c1ccccc1C2=O,inactive
7,CCC(C)(C)O,inactive
8,CC(C)(C)N(NC(=O)c1ccc(Cl)cc1)C(=O)c1ccccc1,inactive
9,O=[N+]([O-])c1cc(Cl)c(Cl)cc1Cl,inactive
10,CN(C)c1ccc(N=O)cc1,21.8 µM (active) and 68.6 µM (active)
11,CCCN(CCOc1c(Cl)cc(Cl)cc1Cl)C(=O)n1ccnc1,inactive
12,Nc1ccccc1C(=O)OCCc1ccccc1,1.09 µM (active) and 433 nM (active)
13,O=C(O)COc1cc(Cl)c(Cl)cc1Cl,inactive
14,NP(N)(=O)NC(=O)c1ccc(F)cc1,inactive
15,O=S(=O)(c1ccccc1)c1ccccc1,inactive
16,CCNC(=O)NC(=O)/C(C#N)=N/OC,inactive
17,C[Si](Cn1cncn1)(c1ccc(F)cc1)c1ccc(F)cc1,inactive
18,C[C@]12C=CC3=C4CCC(=O)C=C4CC[C@H]3[C@@H]1CC[C@@H]2O,inactive
19,FC(Cl)(Cl)C(F)(Cl)Cl,inactive
20,O=C(O)C(F)(F)C(F)(F)C(F)(F)C(F)(F)C(F)(F)C(F)(F)C(F)(F)C(F)(F)F,inactive
